The record followed here is PubChem BioAssay (NCATS).

SMILES strings stand for the structures. Calls of active or inactive are those of the source. No rule for the calls is given here.
Potency is read from the fitted curve at half-maximal effect.

For the experiment, the system named is HIV-1 nucleocapsid protein NCp7 (binding to TG oligonucleotide). As to the kind of experiment: HIV Nucleocapsid (AID 346).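 Also: potency is for inhibitors that block NC binding and lower polarization.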 Particulars: HIV-1 NC / fluorescein-TGTGTGTG probe, fluorescence polarization. The essentials: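 NCp7 100 nM + fluorescein TG4xF 10 nM; Hepes pH 7.5/250mM NaCl/1uM ZnCl2/0.004% PEG 20000; 1 hr RT; FP, 45 s exposure; oligo-only wells as negative control.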
For `N#Cc1ccccc1-c1ccc2ncnc(NC3CC3)c2c1`, the Potency was > 20 µM (inactive).
`COc1ncc2nc(-c3ccc(F)cc3)c(=O)n(C3CC3)c2n1`: the Potency was > 20 µM (inactive).
Turning to `CN1CCN(c2ncc3nc(-c4ccccc4)c(=O)n(C4CC4)c3n2)CC1`, the Potency was > 20 µM (inactive).
Consider `COc1cccc(Cn2c(=O)cnc3cnc(OC)nc32)c1`, for which the Potency is > 20 µM (inactive).
For `CC(C)NC(=O)N1CC[C@@]2(CCCN(C(=O)c3ccncc3)C2)C1` the value was > 20 µM (inactive).
Take `N#CCCn1c(=O)c(-c2cccs2)nc2cnc(Nc3ccccc3)nc21`: the Potency is > 20 µM (inactive).
In the case of `CN1CCN(c2ncc3nc(-c4cn(C)c5ccccc45)c(=O)n(CCc4ccccc4)c3n2)CC1`, the Potency was > 4 µM (inactive).
For `COc1ccccc1-c1nccc(NCc2ccccc2)n1` the value was > 20 µM (inactive); for `N#Cc1cccc(-c2nc3cnc(N4CCOCC4)nc3n(C[C@H]3CCCO3)c2=O)c1`, > 20 µM (inactive); for `COCC(=O)N1CCC2(CCN(Cc3ccc(C#N)cc3)CC2)CC1`, > 20 µM (inactive).
Regarding `CNc1ncncc1-c1ccccc1C`, the Potency was > 20 µM (inactive).
The result for `Clc1ccccc1-c1nc(Nc2ccncc2)c2ccccc2n1` reads > 20 µM (inactive); that for `N#Cc1ccc(CN2CCCC3(CCN(C(=O)c4cnccn4)CC3)C2)cc1`, > 20 µM (inactive).
`Cn1cccc1C(=O)N1CCC[C@@]2(CCN(c3ncccn3)C2)C1`: the Potency was > 20 µM (inactive).
With `c1nc(NC2CC2)c2cc(-c3ccoc3)ccc2n1`, the Potency was > 20 µM (inactive).
The result for `CN(Cc1ccco1)c1ncnc2ccc(-c3cccc(NS(C)(=O)=O)c3)cc12` reads > 20 µM (inactive); that for `Cc1cccc(CNc2ncnc3ccc(-c4ccc5c(c4)OCO5)cc23)c1`, > 20 µM (inactive).
For the compound `COc1cccc(-c2nccc(NCCc3c[nH]c4ccc(OC)cc34)n2)c1`, the Potency is > 20 µM (inactive).
Turning to `O=C(c1cccc(F)c1)N1CCC[C@@]2(CCN(Cc3nccs3)C2)C1`, the Potency is > 20 µM (inactive).
Regarding `Cc1noc(C)c1C(=O)N1CCC2(CCCN(c3ccccn3)C2)CC1`, the Potency is > 20 µM (inactive).
For `CN1CCN(c2nc(-c3ccc(N(C)C)cc3)nc3ccccc23)CC1` the value was > 20 µM (inactive).
The result for `O=c1cnc2cnc(Oc3cccc(Cl)c3)nc2n1C[C@H]1CCCO1` reads > 20 µM (inactive); that for `CN(Cc1ccco1)c1ncnc2ccc(-c3ccccc3Cl)cc12`, > 20 µM (inactive); that for `O=c1c(-c2ccc(Cl)cc2)nc2cnc(N3CCOCC3)nc2n1-c1ccccc1`, > 20 µM (inactive).
For the compound `COC(=O)N1CCC[C@@]2(CCN(C(=O)Nc3ccc(OC)cc3)C2)C1`, the Potency is > 20 µM (inactive).
`O=c1c(-c2cccc(Cl)c2)nc2cncnc2n1Cc1ccc(F)cc1`: the Potency was > 20 µM (inactive).
As for `COCC(=O)N1CCC[C@@]2(CCN(Cc3ccccc3OC)C2)C1`, the Potency is > 20 µM (inactive).
For the compound `O=C(c1cccc(F)c1)N1CCC2(CCN(Cc3nccs3)CC2)CC1`, the Potency is > 20 µM (inactive).
With `COCCn1c(=O)c(-c2cc(F)cc(F)c2)nc2cnc(OCc3ccccc3)nc21`, the Potency was > 20 µM (inactive).
In the case of `CC(=O)N1CCC2(CCCN(c3ccccc3)C2)CC1`, the Potency is > 20 µM (inactive).
On to `COc1cccc(Cn2c(=O)c(C)nc3cnc(N4CCN(C)CC4)nc32)c1`, for which the Potency was > 20 µM (inactive).
Consider `O=C(c1csnn1)N1CCC2(CCCN(c3ccccn3)C2)CC1`, for which the Potency was > 20 µM (inactive).
Regarding `FC(F)(F)c1ccccc1-c1nc(NCc2cccnc2)c2ccccc2n1`, the Potency is > 20 µM (inactive).
For the compound `CS(=O)(=O)N1CCC2(CC1)CN(c1ccc(-c3ccccc3)cc1)C2`, the Potency was > 20 µM (inactive).
`CCNc1ncc2nc(-c3ccc(OC)cc3)c(=O)n(-c3ccc(OC)cc3)c2n1`: the Potency is > 4 µM (inactive).
On to `COc1cccc(Nc2ncc3nc(-c4ccc(F)cc4)c(=O)n(C)c3n2)c1`, for which the Potency was > 4 µM (inactive).
Regarding `c1ccc2c(Nc3ccncc3)nc(-c3ccoc3)nc2c1`, the Potency is > 20 µM (inactive).
The result for `CC(C)CN1CCC2(CC1)CCN(C(=O)c1cccn1C)CC2` reads > 20 µM (inactive); that for `Cc1cnc(CNc2ncncc2-c2ccccc2Cl)cn1`, > 20 µM (inactive); that for `CS(=O)(=O)N1CCC2(CC1)CN(C(=O)Nc1cccc(C#N)c1)C2`, > 20 µM (inactive).
